# Laboratory results as given in PubChem BioAssay (NCI).
# This is part of a sample that, as a whole, favours compounds with a hit. Of some 79,000 tested, about 15% had one in any assay. A number with no mark means an inactive call. Activity calls are given as the source filed them. Rule as the data show it: active = growth inhibition above about 70%; inactive = the rest.
# Columns and labels:
# [1] = NCI Yeast Anticancer Drug Screen. Data for the rad52 strain (AID 147);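 also: 0% = growth of vehicle-treated control cultures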; settings: S. cerevisiae rad52 mutant growth inhibition, active compounds read high
# Method in brief: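 Vehicle-treated cultures served as the reference for growth inhibition of compound-exposed yeast bearing a DNA repair mutation.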
# [2] = NCI Yeast Anticancer Drug Screen. Data for the wt1 strain (AID 149);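 also: 0% = growth of vehicle-treated wt1 cultures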; settings: S. cerevisiae wt1 strain (SPY 50644) growth inhibition, active compounds read high
# Method in brief: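 Measured: growth of wt1 yeast under compound versus vehicle treatment, reported as inhibition.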
# [3] = NCI Yeast Anticancer Drug Screen. Data for the rad50EPP+ strain (AID 151);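 also: 0% = growth of vehicle-treated control cultures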; settings: S. cerevisiae rad50 mutant strain, active compounds read high
# Method in brief: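 In this screen, rad50EPP+ yeast were exposed to compounds. Growth inhibition was scored against vehicle-treated controls.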
# [4] = NCI Yeast Anticancer Drug Screen. Data for the mgt1 strain (AID 153); settings: S. cerevisiae mgt1 mutant growth inhibition, active compounds read high
# Method in brief: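 mgt1 strain exposed; growth vs vehicle control recorded as inhibition.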
# [5] = NCI Yeast Anticancer Drug Screen. Data for the rad50 strain (AID 155);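 also: 0% = growth of vehicle-only cultures of the same strain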; settings: S. cerevisiae rad50 strain growth inhibition, active compounds read high
# Method in brief: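 Growth of the mutant yeast was measured after compound exposure and referenced to vehicle-treated cultures.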
# [6] = NCI Yeast Anticancer Drug Screen. Data for the mec2-1 strain (AID 157); settings: S. cerevisiae mec2-1 strain, active compounds read high
# Method in brief: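 Vehicle-treated cultures served as reference for growth inhibition of compound-exposed mec2-1 yeast.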
# [7] = NCI Yeast Anticancer Drug Screen. Data for the rad14 strain (AID 159);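 also: 0% = growth of vehicle-treated control cultures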; settings: S. cerevisiae rad14 strain growth inhibition, active compounds read high
# Method in brief: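 Here, inhibition of yeast growth was measured after compound exposure, using a strain with a genetic defect in DNA damage repair and vehicle-treated cultures as the reference.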
# [8] = NCI Yeast Anticancer Drug Screen. Data for the sgs1 mgt1 strain (AID 161);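 also: 0% = growth of cultures given vehicle only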; settings: S. cerevisiae sgs1 mgt1 strain, active compounds read high
# Method in brief: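 Test agents were incubated with a DNA-repair-mutant yeast strain. Growth was then read and compared against vehicle-treated controls.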
# [9] = NCI Yeast Anticancer Drug Screen. Data for the CLN2oe strain (AID 163);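 also: 0% = growth of vehicle-only control cultures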; settings: S. cerevisiae CLN2oe strain, active compounds read high
# Method in brief: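 Inhibition relative to vehicle-treated yeast is reported. Cells: strain with genetic alteration in cell-cycle control, grown with compound.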
# [10] = NCI Yeast Anticancer Drug Screen. Data for the cln2 rad14 strain (AID 165);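 also: 0% = growth equal to vehicle treated cultures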; settings: S. cerevisiae cln2 rad14 strain, active compounds read high
# Method in brief: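 Each compound was tested on cln2 rad14 yeast. Inhibition of growth was calculated against vehicle-exposed controls.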
# [11] = NCI Yeast Anticancer Drug Screen. Data for the bub3 strain (AID 167); settings: S. cerevisiae bub3 mutant strain, active compounds read high
# Method in brief: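 Whole-cell yeast assay. The mutant strain was incubated with compounds, and growth inhibition was determined by comparison with vehicle-treated cells.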
# [12] = NCI Yeast Anticancer Drug Screen. Data for the wt2 strain (AID 169);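 also: 0% = growth of vehicle-treated yeast cultures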; settings: S. cerevisiae wt2 strain growth inhibition, active compounds read high
# Method in brief: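 Inhibition of yeast growth was determined after compound treatment, normalised to controls receiving only vehicle.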
# [13] = NCI Yeast Anticancer Drug Screen. Data for the mlh1 strain (AID 171);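 also: 0% = growth of vehicle-treated control cultures of the same strain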; settings: S. cerevisiae mlh1 strain growth inhibition, active compounds read high
# Method in brief: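 Vehicle-normalised growth inhibition of a repair- or checkpoint-altered yeast strain following compound treatment.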
# [14] = NCI Yeast Anticancer Drug Screen. Data for the sgs1 strain (AID 173);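 also: 0% = growth of vehicle-only control cultures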; settings: S. cerevisiae sgs1 mutant, active compounds read high
# Method in brief: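 Screen format: yeast with repair or checkpoint alterations, compound exposure, growth read relative to vehicle.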
# [15] = NCI Yeast Anticancer Drug Screen. Data for the mlh1 rad18 strain (AID 175); settings: S. cerevisiae mlh1 rad18 strain growth inhibition, active compounds read high
# Method in brief: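 Vehicle-treated cultures served as the reference for growth inhibition in a yeast strain carrying DNA damage repair alterations exposed to each compound.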
# [16] = NCI Yeast Anticancer Drug Screen. Data for the rad18 strain (AID 177); settings: S. cerevisiae rad18 mutant growth inhibition, active compounds read high
# Method in brief: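 Test articles were incubated with altered yeast defective in DNA damage repair. Results are given as inhibition of growth versus vehicle.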
# [17] = at 5.0 µM (retest, dose inferred, filed as 0.5)
# [18] = at 50.0 µM (retest, dose inferred, filed as 5.0)
compound,measurement,setting,value
c1ccc2c(c1)sc1cc3ccncc3cc12,growth inhibition,[1]; at 1.2 µM,-2%
same,growth inhibition,[1]; at 3.7 µM,7%
same,growth inhibition,[1]; at 11.0 µM,17%
same,growth inhibition,[1]; at 33.0 µM,94% (active)
same,growth inhibition,[1]; at 100.0 µM,98% (active)
same,growth inhibition,[2]; at 1.2 µM,-7%
same,growth inhibition,[2]; at 3.7 µM,-4%
same,growth inhibition,[2]; at 11.0 µM,-9%
same,growth inhibition,[2]; at 33.0 µM,17%
same,growth inhibition,[2]; at 100.0 µM,94% (active)
same,growth inhibition,[3]; at 1.2 µM,7%
same,growth inhibition,[3]; at 3.7 µM,21%
same,growth inhibition,[3]; at 11.0 µM,63%
same,growth inhibition,[3]; at 33.0 µM,94% (active)
same,growth inhibition,[3]; at 100.0 µM,99% (active)
same,growth inhibition,[4]; at 1.2 µM,-2%
same,growth inhibition,[4]; at 3.7 µM,-3%
same,growth inhibition,[4]; at 11.0 µM,-2%
same,growth inhibition,[4]; at 33.0 µM,11%
same,growth inhibition,[4]; at 100.0 µM,94% (active)
same,growth inhibition,[5]; at 1.2 µM,-6%
same,growth inhibition,[5]; at 3.7 µM,7%
same,growth inhibition,[5]; [17],93% (active)
same,growth inhibition,[5]; at 11.0 µM,29%
same,growth inhibition,[5]; at 33.0 µM,89% (active)
same,growth inhibition,[5]; [18],94% (active)
same,growth inhibition,[5]; at 50.0 µM,97.7% (active)
same,growth inhibition,[5]; at 100.0 µM,98% (active)
same,growth inhibition,[6]; at 1.2 µM,1%
same,growth inhibition,[6]; at 3.7 µM,-1%
same,growth inhibition,[6]; [17],15%
same,growth inhibition,[6]; at 11.0 µM,11%
same,growth inhibition,[6]; at 33.0 µM,8%
same,growth inhibition,[6]; [18],96% (active)
same,growth inhibition,[6]; at 50.0 µM,98.2% (active)
same,growth inhibition,[6]; at 100.0 µM,89% (active)
same,growth inhibition,[7]; at 1.2 µM,2%
same,growth inhibition,[7]; at 3.7 µM,7%
same,growth inhibition,[7]; at 11.0 µM,16%
same,growth inhibition,[7]; at 33.0 µM,36%
same,growth inhibition,[7]; at 100.0 µM,97% (active)
same,growth inhibition,[8]; [17],12%
same,growth inhibition,[8]; [18],93% (active)
same,growth inhibition,[8]; at 50.0 µM,98.1% (active)
same,growth inhibition,[9]; at 1.2 µM,-2%
same,growth inhibition,[9]; at 3.7 µM,0%
same,growth inhibition,[9]; at 11.0 µM,7%
same,growth inhibition,[9]; at 33.0 µM,26%
same,growth inhibition,[9]; at 100.0 µM,91% (active)
same,growth inhibition,[10]; [17],16%
same,growth inhibition,[10]; [18],96% (active)
same,growth inhibition,[10]; at 50.0 µM,96.2% (active)
same,growth inhibition,[11]; at 1.2 µM,-12%
same,growth inhibition,[11]; at 3.7 µM,-7%
same,growth inhibition,[11]; [17],-4%
same,growth inhibition,[11]; at 11.0 µM,0%
same,growth inhibition,[11]; at 33.0 µM,19%
same,growth inhibition,[11]; [18],95% (active)
same,growth inhibition,[11]; at 50.0 µM,97.3% (active)
same,growth inhibition,[11]; at 100.0 µM,94% (active)
same,growth inhibition,[12]; at 1.2 µM,-4%
same,growth inhibition,[12]; at 3.7 µM,-2%
same,growth inhibition,[12]; at 11.0 µM,-3%
same,growth inhibition,[12]; at 33.0 µM,10%
same,growth inhibition,[12]; at 100.0 µM,91% (active)
same,growth inhibition,[13]; at 1.2 µM,6%
same,growth inhibition,[13]; at 3.7 µM,-6%
same,growth inhibition,[13]; at 11.0 µM,-1%
same,growth inhibition,[13]; at 33.0 µM,19%
same,growth inhibition,[13]; at 100.0 µM,95% (active)
same,growth inhibition,[14]; at 1.2 µM,-2%
same,growth inhibition,[14]; at 3.7 µM,-7%
same,growth inhibition,[14]; at 11.0 µM,-7%
same,growth inhibition,[14]; at 33.0 µM,34%
same,growth inhibition,[14]; at 100.0 µM,97% (active)
same,growth inhibition,[15]; [17],8%
same,growth inhibition,[15]; [18],94% (active)
same,growth inhibition,[15]; at 50.0 µM,97.4% (active)
same,growth inhibition,[16]; at 1.2 µM,-3%
same,growth inhibition,[16]; at 3.7 µM,-1%
same,growth inhibition,[16]; at 11.0 µM,5%
same,growth inhibition,[16]; at 33.0 µM,22%
same,growth inhibition,[16]; at 100.0 µM,97% (active)
Cn1c(=O)c2ccccc2c2ccccc21,growth inhibition,[1]; at 1.2 µM,-2%
same,growth inhibition,[1]; at 3.7 µM,9%
same,growth inhibition,[1]; at 11.0 µM,32%
same,growth inhibition,[1]; at 33.0 µM,88% (active)
same,growth inhibition,[1]; at 100.0 µM,96% (active)
same,growth inhibition,[2]; at 1.2 µM,-5%
same,growth inhibition,[2]; at 3.7 µM,-8%
same,growth inhibition,[2]; at 11.0 µM,-10%
same,growth inhibition,[2]; at 33.0 µM,11%
same,growth inhibition,[2]; at 100.0 µM,21%
same,growth inhibition,[3]; at 1.2 µM,0%
same,growth inhibition,[3]; at 3.7 µM,19%
same,growth inhibition,[3]; at 11.0 µM,52%
same,growth inhibition,[3]; at 33.0 µM,87% (active)
same,growth inhibition,[3]; at 100.0 µM,91% (active)
same,growth inhibition,[4]; at 1.2 µM,-1%
same,growth inhibition,[4]; at 3.7 µM,-3%
same,growth inhibition,[4]; at 11.0 µM,-1%
same,growth inhibition,[4]; at 33.0 µM,35%
same,growth inhibition,[4]; at 100.0 µM,51%
same,growth inhibition,[5]; at 1.2 µM,-3%
same,growth inhibition,[5]; at 3.7 µM,4%
same,growth inhibition,[5]; [17],-132%
same,growth inhibition,[5]; at 11.0 µM,41%
same,growth inhibition,[5]; at 33.0 µM,91% (active)
same,growth inhibition,[5]; [18],84% (active)
same,growth inhibition,[5]; at 50.0 µM,97% (active)
same,growth inhibition,[5]; at 100.0 µM,94% (active)
same,growth inhibition,[6]; at 1.2 µM,0%
same,growth inhibition,[6]; at 3.7 µM,0%
same,growth inhibition,[6]; [17],-45%
same,growth inhibition,[6]; at 11.0 µM,11%
same,growth inhibition,[6]; at 33.0 µM,26%
same,growth inhibition,[6]; [18],5%
same,growth inhibition,[6]; at 50.0 µM,75.1% (active)
same,growth inhibition,[6]; at 100.0 µM,52%
same,growth inhibition,[7]; at 1.2 µM,0%
same,growth inhibition,[7]; at 3.7 µM,2%
same,growth inhibition,[7]; at 11.0 µM,15%
same,growth inhibition,[7]; at 33.0 µM,39%
same,growth inhibition,[7]; at 100.0 µM,63%
same,growth inhibition,[8]; [17],-64%
same,growth inhibition,[8]; [18],35%
same,growth inhibition,[8]; at 50.0 µM,84.9% (active)
same,growth inhibition,[9]; at 1.2 µM,1%
same,growth inhibition,[9]; at 3.7 µM,0%
same,growth inhibition,[9]; at 11.0 µM,7%
same,growth inhibition,[9]; at 33.0 µM,22%
same,growth inhibition,[9]; at 100.0 µM,51%
same,growth inhibition,[10]; [17],-54%
same,growth inhibition,[10]; [18],-6%
same,growth inhibition,[10]; at 50.0 µM,70.5% (active)
same,growth inhibition,[11]; at 1.2 µM,-5%
same,growth inhibition,[11]; at 3.7 µM,-2%
same,growth inhibition,[11]; [17],-69%
same,growth inhibition,[11]; at 11.0 µM,5%
same,growth inhibition,[11]; at 33.0 µM,29%
same,growth inhibition,[11]; [18],5%
same,growth inhibition,[11]; at 50.0 µM,85.8% (active)
same,growth inhibition,[11]; at 100.0 µM,51%
